{"source": "PubChem BioAssay (NCI)", "note": "The panel holds about 83,000 compounds, 20% with a hit somewhere; the sample as a whole holds those more often.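 Negative percent growth values reflect cell death: -40 means 40% of the cells present at the start died, and -100 means all died.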 A number with no mark means an inactive call. Calls of active or inactive are those of the source. How the source made its calls: active means growth percent below 10; inactive means the rest."}
{"tested_on": "HCT-116 colon", "assay": "NCI-60 one-dose screen, 48 h (100 = growth as untreated, 0 = no growth, -100 = all killed)", "conditions": "10 µM unless noted"}
{"smiles": "C#CCNC(=O)CC[C@@H](C)[C@H]1CC[C@H]2[C@@H]3CC[C@@H]4CC(=O)CC[C@]4(C)[C@H]3CC[C@]12C", "growth": "-1.19% [100 µM] (active)"}
{"smiles": "C=C(C)[C@@H]1CC[C@]2(C)[C@H](CC[C@@H]3[C@@H]([C@@](C)(O)CCC=C(C)C)CC[C@]32C)[C@@]1(C)CCC(=O)O", "growth": "-39.4% [100 µM] (active)"}
{"smiles": "CCOC(=O)COc1ccc2c(c1)O/C(=C\\c1ccc(O)cc1)C2=O", "growth": "105%"}
{"smiles": "O=c1c2c3c(sc2n2cnnc2n1Cc1ccccc1)CCCC3", "growth": "122%"}
{"smiles": "CC(C)CSc1ncnc2nc[nH]c12", "growth": "109%"}
{"smiles": "O=C(Oc1ccc(Cl)cc1[N+](=O)[O-])Oc1ccc(Cl)cc1[N+](=O)[O-]", "growth": "113%"}
{"smiles": "CCOC(=O)c1nn(C2CCCCO2)c2ccc(NC(=O)CSc3nc4ccccc4c(=O)[nH]3)cc12", "note": "(centres undefined)", "growth": "101%"}
{"smiles": "COc1ncc(-c2ccc3nccc(C#CCCCCC(=O)O)c3c2)cc1NS(=O)(=O)c1ccc(F)cc1F", "growth": "41.1%"}
{"smiles": "CCN(CC)CCS(=O)(=O)CCNc1ccnc2cc(Cl)ccc12", "growth": "6.59% (active)"}
{"smiles": "Cc1cc(N2CCCCCC2)nc(N2CCN(CC(=O)Nc3ccc4c(ccn4Cc4ccccc4)c3)CC2)n1", "growth": "32%"}
{"smiles": "COc1cc(-c2cc(-c3ccc(Nc4ncnc5cc(Cl)ccc45)cc3)nc(N3CCCCC3)n2)cc(OC)c1OC", "growth": "103%"}
{"smiles": "O=C(Nc1cccc2cccnc12)c1cc(C(=O)c2ccc(Cl)cc2)n2ccc(-c3ccncc3)cc12", "growth": "101%"}
{"smiles": "O=C1/C(=C/c2cccc(OCc3ccccc3)c2)Oc2cc(OCCN3CCCCC3)ccc21", "growth": "52.8%"}
{"smiles": "COc1cc2c(c(OC)c1OC)-c1ccc(NNC(N)=S)c(=O)cc1[C@@H](NC(C)=O)CC2", "growth": "2.28% (active)"}
{"smiles": "CCOC(=O)c1nn(C2CCCCO2)c2ccc(NC(=O)CN3CCOCC3)cc12", "note": "(centres undefined)", "growth": "90.5%"}
{"smiles": "O=S(=O)(NCc1ccccc1)c1ncnc2nc[nH]c12", "growth": "108%"}
{"smiles": "COc1ccccc1S(=O)Nc1ccccc1", "note": "(centres undefined)", "growth": "115%"}
{"smiles": "CC(=O)n1cc(C=O)c2ccccc21", "growth": "109%"}
{"smiles": "CC(C)=CCC[C@](C)(O)[C@H]1CC[C@]2(C)[C@@H]1CC[C@@H]1[C@@]3(C)CC[C@H](OC(=O)CCC(=O)O)C(C)(C)[C@@H]3CC[C@]12C", "growth": "9.66% [100 µM] (active)"}
{"smiles": "COc1ccc(C2NC(=O)C(C#N)c3c2sc2c(F)cccc32)cc1", "note": "(centres undefined)", "growth": "37.5%"}
{"smiles": "Cc1ccc(NC(=O)N[C@@H](Cc2cc(F)cc(F)c2)C(=O)N[C@@H]2C(=O)N3CCC[C@H]3C(=O)N3CCCC[C@H]3C(=O)N[C@@H](C)C(=O)N3C[C@H](C)C[C@H]3C(=O)O[C@H]2C)cc1", "growth": "11.2%"}
{"smiles": "O=C1Nc2ccccc2/C1=C/C(=O)c1ccc(N2CCOCC2)cc1", "growth": "92.2%"}
{"smiles": "COc1ccc2nc3c(cc2c1)C(=O)CC(C(F)(F)F)C3", "note": "(centres undefined)", "growth": "11.9%"}
{"smiles": "CNC(=O)c1cc(Oc2ccc3nc(NC(=O)c4ccc5ncccc5c4)sc3c2)ccn1", "growth": "103%"}
{"smiles": "N#Cc1c(Cl)nc(SCC2CO2)nc1-c1ccccc1", "note": "(centres undefined)", "growth": "88.8%"}
{"smiles": "CCCCCCCCCN(CCCCCCCCC)C(C)C(=O)c1ccc2cc(Br)c3ccccc3c2c1", "note": "(centres undefined)", "growth": "73.5%"}
{"tested_on": "HCC-2998 colon", "assay": "NCI-60 one-dose screen, 48 h (100 = growth as untreated, 0 = no growth, -100 = all killed)", "conditions": "10 µM unless noted"}
{"smiles": "O=[N+]([O-])c1cc([N+](=O)[O-])c(C(F)(F)F)cc1NN=C(c1ccc(O)cc1)c1ccc(O)cc1", "growth": "-55.5% (active)"}
{"smiles": "O=C(COc1cccc(/C=C2\\Oc3ccccc3C2=O)c1)c1ccc([N+](=O)[O-])cc1", "growth": "96.8%"}
{"smiles": "COc1cc(NCc2cn(-c3ccc(C(=O)O)cc3)nc2-c2ccc(C(=O)O)cc2)cc(OC)c1OC", "growth": "104%"}
{"smiles": "COc1ncc(-c2ccc3nccc(C#CCCCCC(=O)NO)c3c2)cc1NS(=O)(=O)c1ccc(F)cc1F", "growth": "7.27% (active)"}
{"smiles": "O=C(O)CSCc1nnc2n(Cc3ccccc3)c(=O)c3c4c(sc3n12)CCCC4", "growth": "98.1%"}
{"smiles": "C[C@]12CCc3nc(Nc4ccccc4)sc3C1=CC[C@@H]1[C@@H]2CC[C@]2(C)/C(=N/NC(N)=S)CC[C@@H]12", "growth": "84.9%"}
{"smiles": "C=C(C)C1CCC2(C(=O)O)CCC3(C)C(CCC4C5(C)CCC(OC(=O)NCc6ccccc6)C(C)(C)C5CCC43C)C12", "note": "(centres undefined)", "growth": "51.3%"}
{"smiles": "CC(C)=CCC[C@](C)(O)[C@H]1CC[C@]2(C)[C@@H]1CC[C@@H]1[C@@]3(C)CC/C(=N/O)C(C)(C)[C@@H]3CC[C@]12C", "growth": "10.9% [100 µM]"}
{"smiles": "N#CC1C(=O)NC(c2ccccc2[N+](=O)[O-])c2sc3c(F)cccc3c21", "note": "(centres undefined)", "growth": "93.8%"}
{"smiles": "Brc1ccc(-c2nnc3c4[nH]ccc4ncn23)cc1", "growth": "96.6%"}
{"smiles": "CCCCCCCCCCCCNC(=S)N/N=C/c1ccccc1O", "growth": "78.2%"}
{"smiles": "CC1(C)CC[C@]2(C(=O)O)CC[C@]3(C)[C@H](CC[C@@H]4[C@@]5(C)CCC(=O)C(C)(C)[C@@H]5CC[C@]43C)[C@H]2[C@H]1OC(=O)C(F)(F)F", "growth": "-93.7% [100 µM] (active)"}
{"smiles": "C#CCNC(=O)CC[C@@H](C)[C@H]1CC[C@H]2[C@@H]3CC[C@@H]4CC(=O)CC[C@]4(C)[C@H]3CC[C@]12C", "growth": "0.203% [100 µM] (active)"}
{"smiles": "C=C(C)[C@@H]1CC[C@]2(C)[C@H](CC[C@@H]3[C@@H]([C@@](C)(O)CCC=C(C)C)CC[C@]32C)[C@@]1(C)CCC(=O)O", "growth": "-37.4% [100 µM] (active)"}
{"smiles": "CCOC(=O)COc1ccc2c(c1)O/C(=C\\c1ccc(O)cc1)C2=O", "growth": "111%"}
{"smiles": "O=c1c2c3c(sc2n2cnnc2n1Cc1ccccc1)CCCC3", "growth": "105%"}
{"smiles": "CC(C)CSc1ncnc2nc[nH]c12", "growth": "101%"}
{"smiles": "O=C(Oc1ccc(Cl)cc1[N+](=O)[O-])Oc1ccc(Cl)cc1[N+](=O)[O-]", "growth": "108%"}
{"smiles": "CCOC(=O)c1nn(C2CCCCO2)c2ccc(NC(=O)CSc3nc4ccccc4c(=O)[nH]3)cc12", "note": "(centres undefined)", "growth": "115%"}
{"smiles": "COc1ncc(-c2ccc3nccc(C#CCCCCC(=O)O)c3c2)cc1NS(=O)(=O)c1ccc(F)cc1F", "growth": "29.4%"}
{"smiles": "CCN(CC)CCS(=O)(=O)CCNc1ccnc2cc(Cl)ccc12", "growth": "-13.5% (active)"}
{"smiles": "Cc1cc(N2CCCCCC2)nc(N2CCN(CC(=O)Nc3ccc4c(ccn4Cc4ccccc4)c3)CC2)n1", "growth": "91.7%"}
{"smiles": "COc1cc(-c2cc(-c3ccc(Nc4ncnc5cc(Cl)ccc45)cc3)nc(N3CCCCC3)n2)cc(OC)c1OC", "growth": "114%"}
{"smiles": "O=C(Nc1cccc2cccnc12)c1cc(C(=O)c2ccc(Cl)cc2)n2ccc(-c3ccncc3)cc12", "growth": "113%"}
{"smiles": "O=C1/C(=C/c2cccc(OCc3ccccc3)c2)Oc2cc(OCCN3CCCCC3)ccc21", "growth": "93.3%"}
{"smiles": "COc1cc2c(c(OC)c1OC)-c1ccc(NNC(N)=S)c(=O)cc1[C@@H](NC(C)=O)CC2", "growth": "11.4%"}
{"smiles": "CCOC(=O)c1nn(C2CCCCO2)c2ccc(NC(=O)CN3CCOCC3)cc12", "note": "(centres undefined)", "growth": "109%"}
{"smiles": "O=S(=O)(NCc1ccccc1)c1ncnc2nc[nH]c12", "growth": "101%"}
{"smiles": "COc1ccccc1S(=O)Nc1ccccc1", "note": "(centres undefined)", "growth": "107%"}
{"smiles": "CC(=O)n1cc(C=O)c2ccccc21", "growth": "100%"}
{"smiles": "CC(C)=CCC[C@](C)(O)[C@H]1CC[C@]2(C)[C@@H]1CC[C@@H]1[C@@]3(C)CC[C@H](OC(=O)CCC(=O)O)C(C)(C)[C@@H]3CC[C@]12C", "growth": "20.5% [100 µM]"}
{"smiles": "COc1ccc(C2NC(=O)C(C#N)c3c2sc2c(F)cccc32)cc1", "note": "(centres undefined)", "growth": "91.5%"}
{"smiles": "Cc1ccc(NC(=O)N[C@@H](Cc2cc(F)cc(F)c2)C(=O)N[C@@H]2C(=O)N3CCC[C@H]3C(=O)N3CCCC[C@H]3C(=O)N[C@@H](C)C(=O)N3C[C@H](C)C[C@H]3C(=O)O[C@H]2C)cc1", "growth": "24.6%"}
{"smiles": "O=C1Nc2ccccc2/C1=C/C(=O)c1ccc(N2CCOCC2)cc1", "growth": "101%"}
{"smiles": "COc1ccc2nc3c(cc2c1)C(=O)CC(C(F)(F)F)C3", "note": "(centres undefined)", "growth": "84%"}
{"smiles": "CNC(=O)c1cc(Oc2ccc3nc(NC(=O)c4ccc5ncccc5c4)sc3c2)ccn1", "growth": "106%"}
{"smiles": "N#Cc1c(Cl)nc(SCC2CO2)nc1-c1ccccc1", "note": "(centres undefined)", "growth": "111%"}
{"smiles": "CCCCCCCCCN(CCCCCCCCC)C(C)C(=O)c1ccc2cc(Br)c3ccccc3c2c1", "note": "(centres undefined)", "growth": "47.7%"}
